Screening data as filed in PubChem BioAssay.
An excerpt weighted towards active compounds, which were near 2.8% of everything screened.
PI4K2A inh: inhibitors of human PI4K2A. Q9BTU6. purified PI4K2A, ADP-Glo luminescence, 1 h; hits give low values. activity change, negative = inhibition, % at 76.9 µM. actives 0.13% (n = 420,000). AID 1346378; in the data active = activity change below about -50%; inconclusive = mostly about -30% to -49%;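 also: -100% = wells without enzyme as full effect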
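ADP-Glo luminescence measured ADP generated by PI4K2A enzyme (4 ug/mL before mixing) with 1.2 mM PI substrate (pre-mix) and 300 microM ATP (pre-mix). Tris pH7.5 buffer with MgCl2, Triton X-100; 1 h reaction at ambient temperature.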
LDHA block: LDHA (human) enzyme inhibition; actives 0.15% (n = 480,000); activity change, % (values are at about 110 or 230 µM); P00338; purified LDHA, NADH/diaphorase-resazurin fluorescence; hits give low values; AID 1347041; in the data active = activity change below about -30%; inconclusive = mostly about -25% to -30%;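 also: plate controls were DMSO wells for no effect and wells without enzyme for full effect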
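Resorufin fluorescence (ex540/em590), read at 0 and 20 min after diaphorase/resazurin addition, reports the NADH left after a 5 min room-temperature reaction of 2 nM human LDH5 with 0.06 mM NADH and 0.2 mM pyruvate.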
pAkt inh: Akt phosphorylation inhibition; activity change, % for hits at 50 µM; actives 0.32% (n = 360,000); Neuro2A IGF-stimulated pAkt S473 HTRF, 20 min; hits give low values; in the data active = activity change below about -80%; inconclusive = mostly about -51% to -80%; also: % is scaled to controls: 0 for no effect and ±100 for the full control effect
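Neuro2A cells (4,500/well, DMEM with 0.5% FBS) were treated with compound at a single 50 µM final concentration, stimulated with 6 nM IGF for 20 min at 37 °C, and lysed. Phospho-Akt Ser473 was read by HTRF as 665/615 ratio ×10^4.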
D3 ag: D3 dopamine receptor (human) agonism | actives 0.58% (n = 410,000) | AID 652048 | max activation, % | P35462 | D3R DiscoveRx beta-arrestin cells, luminescence, 90 min; in the data active = max activation above about 30%; also: 0% is about no effect
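Agonist-mode cell screen: cells plated at 1500/well and incubated overnight at 37 °C, then exposed to library compounds for 90 min at 37 °C. Detection reagent was added for 30–60 min at room temperature, and luminescence was read.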
RGS4 inh: inhibitors of human regulator of G protein signaling 4 | P49798 | Transcreener GDP fluorescence polarization, RGS4-accelerated GTP hydrolysis | Potency, µM (highest dose often 114 µM), for inactives: at the highest dose activity change, negative = inhibition, most hits filed as inhibitors | actives 0.039% (n = 390,000); active = well fitted inhibition curve with a large enough effect; inconclusive = small, poorly fitted or top-dose-only effect; inactive = no such curve, though single readings can be large or run the other way; also: potency is read from the fitted curve at half-maximal effect; % is scaled to controls: 0 for no effect and ±100 for the full control effect; nearly all actives have a fitted effect of over 75% in size
Target sequence (P49798 whole entry, looked up): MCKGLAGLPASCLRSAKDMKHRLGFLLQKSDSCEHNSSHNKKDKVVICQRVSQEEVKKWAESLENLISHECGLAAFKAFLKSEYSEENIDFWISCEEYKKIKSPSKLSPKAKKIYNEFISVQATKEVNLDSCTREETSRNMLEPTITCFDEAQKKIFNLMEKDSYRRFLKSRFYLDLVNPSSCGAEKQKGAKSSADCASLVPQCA
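MLSMR compounds (23 nl, pin-transferred) preincubated 10 min at room temperature with a 500nM (2x) first reagent, then RGS4 at 900nM (2x) plus Transcreener GDP mix added; fluorescence polarization (620/688 nm) read before and after 90 min at 30 °C.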
DRD3 antagonist: blocks the human D3 dopamine receptor | max response, negative = inhibition, % | D3R cells, DiscoveRx beta-arrestin luminescence, antagonist mode; hits give low values | actives 2.5% (n = 360,000); in the data active = max response below about -50%; inconclusive = no clear call, values can overlap the other calls; also: % is scaled to controls: 0 for no effect and ±100 for the full control effect
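Cells plated overnight at 1500 cells/well, then exposed to library compounds with dopamine controls for 90 minutes at 37 degrees C. DiscoveRx reagent added for 30–60 minutes at room temperature; luminescence read, quantitative HTS format.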
* = called active by the depositor; i = inactive; ? = inconclusive; · = no result given; [ ] = dose if it differs, or a comment.

SMILES	PI4K2A inh	LDHA block	pAkt inh	D3 ag	RGS4 inh	DRD3 antagonist
O=C(Nc1ccccc1C(=O)O)c1cc(S(=O)(=O)N2CCCCC2)c(Cl)cc1Cl	-2.8	-5.9	i	31.4*	-31.7%	108.9
O=C(CN1CCOCC1)Nc1cccc(Br)c1	5.3	-5.3	i	5.9	-10.4%	24.1
CCOC(=O)C(=O)Nc1cc(OC)c(OC)c(OC)c1	·	1.4	·	·	·	·
CN1CCN(c2nc3cc(C(F)(F)F)ccc3n3cccc23)CC1	3.1	-4.6	i	-72.2	11.0%[56.9 µM]	-51.5*
CCOC(=O)COc1ccc2ccccc2c1/C=C/[N+](=O)[O-]	17.0	13.6	i	-7.1	?	-52.0*
O=c1cc(O)n(C2CCCCCC2)c(=O)[nH]1	-51.3*	3.3	i	3.1	?	7.5
NC(=O)c1ccc[n+]([C@@H]2O[C@H](COP(=O)([O-])OP(=O)(O)OC[C@H]3O[C@@H](n4cnc5c(N)ncnc54)[C@H](O)[C@@H]3O)[C@@H](O)[C@H]2O)c1	·	·	·	8.0	·	·
O=C(c1ccc(F)cc1)C(CCCCCC(CN1CCOCC1)C(=O)c1ccc(F)cc1)CN1CCOCC1 (stereo not drawn)	2.1	-0.8	i	-13.4	7.1%	-58.2*
CC1CCN(C2CCN(S(=O)(=O)c3ccc(F)cc3)CC2)CC1	4.6	?	i	-4.6	6.7%	-17.1
CCNC(=O)C1(C)CCCN1C(=O)c1cnc2ccccc2n1 (stereo not drawn)	-1.8	-0.4	i	-3.4	·	-57.9*
COc1ccc(CN(C(=O)c2nsc(Cl)c2Cl)C(C(=O)NC2CCCC2)c2ccc(C)cc2)cc1 (stereo not drawn)	-0.6	-2.2	i	-11.5	-13.8%	-24.9
COc1ccccc1N1CCN(CCCNc2cc(=O)n(C)c(=O)n2C)CC1	-2.1	-2.7	i	-3.4	0.1%[56.9 µM]	-62.0*
COc1ccc(CSCC(=O)N/N=C/c2ccc(OCC(=O)N3CCCCC3)cc2)cc1	-2.4	-1.3	i	7.7	16.9%	-56.1*
c1csc(C(Nc2ccc3nnnn3n2)c2ccc3c(c2)CCC3)c1 (stereo not drawn)	·	-8.1	·	·	·	·
O=C(Nc1ccccc1)C1=C[C@@H](c2csc3ccccc23)C[C@@H](OCc2ccc(CO)cc2)O1	-1.1	-0.1	i	-32.1	4.9%	-51.0*
O=C(O)c1cc(F)c(F)cc1Cl	·	6.9	·	·	·	·
O=C(c1ccc2ncsc2c1)N(Cc1ccc(F)cc1)C1CC1	·	-4.0	·	·	·	·
N#Cc1nc(-c2cccs2)oc1N1CCN(Cc2ccccc2)CC1	0.5	3.0	i	-42.8	-4.6%	-74.7*
CCOC(=O)c1ccc(NC(=O)CN2CCN(C(=O)c3ccco3)CC2)cc1	2.3	1.0	i	35.9*	19.8%	14.7
O=[N+]([O-])c1cccc(/C=N/c2nc3c(s2)CCCC3)c1	·	0.0	·	·	·	·
COc1ccc(NC(=O)CCc2c(C)nc3nc(C)nn3c2C)cc1	0.2	-3.4	-117.5%*	4.8	-6.9%	12.1
Cc1cc(C)c(/C=N/NC(=O)c2csc3ccccc23)c(C)c1	·	-3.8	·	·	·	·
Cc1cc(C)n(-c2ccc(NC3CCCC3)nn2)n1	·	3.8	·	·	·	·
Cc1ccc(NC(=O)CCc2ncc(-c3c(F)cccc3F)o2)c(C)c1	·	1.5	·	·	·	·
Cc1ccc(C)c(NC(=O)CN(C)C(=O)c2ccc(-n3cncn3)c([N+](=O)[O-])c2)c1	-4.3	-1.2	i	5.8	0.4%	22.7
COc1ccccc1N1CCN(CC(O)c2c(C)[nH]c3ccccc23)CC1 (stereo not drawn)	0.9	-0.6	i	-6.1	7.7%	-79.3*
OCCOCCN1CCN(C2=Nc3ccccc3Sc3ccccc32)CC1	-1.2	-10.1	i	·	19.8%	-66.4*
COc1ccc(-n2nnnc2C(c2cccc(OC)c2OC)N2CCN(C/C=C/c3ccccc3)CC2)cc1 (stereo not drawn)	2.0	-4.7	i	-8.8	·	-85.8*
Cc1ccc(C2CC(c3ccccc3)=NN2C(=S)Nc2ccccc2)o1 (stereo not drawn)	6.7	1.1	·	-2.8	?	-51.1*
